Many of the other results were omitted from the sample, so hits are more common in it than they were.
TTR transcr act = activators of transthyretin transcription | SH-SY5Y TTR promoter Gaussia luciferase, luminescence; 100% = recombinant luciferase protein wells | activation, % at 16.7 µM | actives 1.3% (n = 92,000);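 active = activation above the mean of all tested compounds plus 3 SD, cut at about 9.5% in these data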;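 note: cells exposed to compounds for one day before reading; 0% = median of all test compound wells on the plate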
TTR inh HuH7 = counter-screen for TTR activators: TTR transcription inhibitors in HuH7 cells | shares compounds with TTR transcr act | HuH7 TTR promoter-Gaussia luciferase reporter, luminescence | inhibition, % at 16.7 µM | actives 4% (n = 1,100) | AID 1117279;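 active = average inhibition above the solvent-only control wells' mean plus 3 SD, cut at about 15% in these data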;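 note: 0% = cells with DMSO only and 100% = cells with inhibitor control FD; inhibitors lower well luminescence so higher value means more inhibition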
TTR up confirm = confirmation of human transthyretin transcription activators. shares compounds with TTR transcr act. SHSY5Y TTR promoter Gaussia luciferase, luminescence; 100% = purified Lucia enzyme wells, no cells. activation, % at 16.7 µM. 1,100 tested, under 10 active;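 active = mean activation above a set limit taken from the earlier primary screen, cut at about 11% in these data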;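 note: 0% = DMSO-treated cells and 100% = recombinant Lucia luciferase without cells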
* hit, by the source's call.

SMILES	TTR transcr act	others
Cc1cc(C(=O)N2CCc3ccccc3C2)on1	0
Clc1cccc(Nc2nc(N3CCOCC3)nc(N3CCOCC3)n2)c1	2
Cc1nc(N)ncc1CCC1OCCO1	12*	TTR inh HuH7=-10;TTR up confirm=0
COc1ccc(C(=O)N[C@@H]2CC[C@@]34CCCN3C(=O)CCC[C@H]4[C@H]2C)cc1	0
O=C(OCc1cn(Cc2ccc(F)c(F)c2)nn1)N1CCCC1	0
Cc1ccc(-c2nc3c(Cl)cc(C(F)(F)F)cn3c2Cc2cccc(F)c2)cc1	1
CCOC(=O)C1CCN(S(=O)(=O)c2c[nH]c(=O)[nH]c2=O)CC1	0
Cc1ccc(Sc2nnc(-c3ccccc3)cc2C#N)cc1	4
COc1ccc(S(=O)(=O)N2CCC[C@H]2C(=O)NCc2ccc(Cl)cc2)cc1	2
Cc1c(N(C)C(=O)C23CC4CC(CC(C4)C2)C3)c(=O)n(-c2ccccc2)n1C	-1
Cc1ccc(S(=O)(=O)NNC(=O)C2CCN(S(=O)(=O)c3ccc(C)cc3)CC2)cc1	-1
COc1ccccc1N1CCN(CCCCOc2ccc(C)cc2C)CC1	-1
CC(C)(C)NC(=O)C(c1ccco1)N(Cc1ccc(F)cc1)C(=O)c1snc(C(N)=O)c1N (centres undefined)	10*	TTR inh HuH7=1;TTR up confirm=0
Cn1nc(CC(=O)NC2CCCCC2)c2ccccc2c1=O	10*	TTR inh HuH7=0;TTR up confirm=-1
CCCCOc1ccc(C(=O)NC2CCCCN(Cc3ccc(C)cc3)C2=O)cc1 (centres undefined)	-2
CCOC(=O)N1CCC2(CC1)NC(=O)c1ccccc1N2	1
OC1(Cc2ccccc2)CCN(c2ncnc3sccc23)CC1	-4
Cc1csc(NC(=O)c2nc3nccc(C)n3n2)n1	11*	TTR inh HuH7=-8;TTR up confirm=-1
CC(C)COc1ccc(CNC(=S)N/N=C/c2ccc([N+](=O)[O-])cc2)cc1	11*	TTR inh HuH7=7;TTR up confirm=-1
Cc1ccc(NCN2C(=O)C3CC=C(Cl)CC3C2=O)cc1 (centres undefined)	0
O=C(CN1CCC(NC(=O)c2ccccc2Cl)CC1)NCc1ccccc1	0
C=CCn1c(-c2ccccc2)nc(=S)c2c1CCCC2	11*	TTR inh HuH7=3;TTR up confirm=0
CCOC(=O)c1c(C)[nH]c(C)c1C(=O)COC(=O)C1CC(=O)N(CCc2ccccc2)C1 (centres undefined)	1
Cc1ccccc1CN1CCCCC(NC(=O)Nc2cccc(F)c2)C1=O (centres undefined)	0
CCCCNC(=O)CCC(=O)N1CCN(C(c2ccccc2)c2ccccc2)CC1	-2
SMILES	TTR transcr act	others
C[C@H]1[C@@H](NC(=O)c2ccc(C(F)(F)F)cc2)CC[C@@]23CCCN2C(=O)CCC[C@@H]13	0
COc1cccc(/C=N/NC(=O)c2cc(C34CC5CC(CC(C5)C3)C4)[nH]n2)c1	17*	TTR inh HuH7=-12;TTR up confirm=0
C=CCN(Cc1ccc2c(c1)OCO2)C(C#CCCCC)C(C)C (centres undefined)	1
O=C1CCC[C@H]2[C@@H](Cc3ccccc3)[C@@H](O)CC[C@]23CCCN13	-2
CC(OC(=O)CCN1C(=O)C2CC=CCC2C1=O)C(=O)c1ccc(F)cc1 (centres undefined)	2
O=C1CCN(c2ncccc2[N+](=O)[O-])CC1	12*	TTR inh HuH7=-2;TTR up confirm=-1
Cc1ccc(CN2CCCCC(NC(=O)Nc3cccc([N+](=O)[O-])c3)C2=O)cc1 (centres undefined)	-2
Fc1ccc(Cn2cc(C(=S)N3CCOCC3)c3ccccc32)cc1	-2
Cc1ccc(CSCCNC(=O)CN2C(=O)c3ccccc3S2(=O)=O)cc1	9.9*	TTR inh HuH7=-8;TTR up confirm=-1
CC(=O)O[C@H](COc1c2ccoc2cc2oc(=O)ccc12)C(C)(C)O	-1
O=S1(=O)CC2c3ccccc3CCN2CN1CCc1ccccc1 (centres undefined)	-1
COc1ccc2oc(=O)c(C(=O)NCc3ccco3)cc2c1	0
COCCCNC(=O)C[C@@H]1C[C@@]2(C(=O)OC)CCCCC=C2N(CCc2ccc(OC)c(OC)c2)C1=O	36*	TTR inh HuH7=-5;TTR up confirm=1
Cc1ccc(CN2CCCCC(NC(=O)Cc3cccs3)C2=O)cc1 (centres undefined)	-1
Cc1cc2nc(-c3cccc(Cl)c3)c(CC3CCCCC3)n2c(C)c1Br	2
CCS(=O)(=O)Nc1ccc(-c2nnc(SCC(=O)OC)o2)cc1	10*	TTR inh HuH7=-7;TTR up confirm=0
Cc1ccc(C(=O)N2CCCC(CCC(=O)N3CCN(c4ccccn4)CC3)C2)s1 (centres undefined)	4
Cc1nc(CC(C)C)cc(C(=O)N2CCCC(Nc3ccc(C)c(C)c3)C2)n1 (centres undefined)	1
C/C=C/C(=O)OCC(=O)Nc1ccc(OC)c(OC)c1	1
COc1cc(/C=C(\C#N)C(=O)Nc2ccccn2)ccc1O	1
COC(=O)[C@]12C[C@H](CC(=O)NCc3ccc(OC)c(OC)c3)C(=O)N(CCC3=CCCCC3)C1=C[C@H](C1CCCC1)O[C@@H]2C	1
COc1ccc(CCN=C(N)NS(=O)(=O)c2cccs2)cc1	3
O=C(NC(=S)Nc1ccccc1N1CCOCC1)c1ccc(Br)cc1	0
COc1cc(-c2[nH]nc3c2C(c2ccco2)C(C#N)=C(N)O3)cc(OC)c1OC (centres undefined)	-1
CC(C)NC(=O)c1cc2n(n1)C(C(F)(F)F)CC(c1ccco1)N2 (centres undefined)	0
SMILES	TTR transcr act	others
COC(=O)[C@]12C[C@H](CC(=O)N3CCN(C(=O)c4ccco4)CC3)C(=O)N(CCc3ccc(OC)c(OC)c3)C1=C[C@H](C(C)C)O[C@@H]2C1CC1	1
CC(C)(C)c1ccc(/C=C(\C#N)C(=O)Nc2ccccn2)cc1	-2
COc1ccc(CSc2nncn2C)cc1F	-2
Cc1ccc(S(=O)(=O)N(C)C)cc1NC(=O)CSc1ccc2c(c1)OCCO2	2
COc1ccccc1NC(=O)c1c(O)c2ccccc2[nH]c1=O	0
CC(=NCc1ccccc1)C1=C(O)COC1=O	-4
Cc1cc(C)cc(NC(=O)O[C@@H]2CC[C@@]34CCCN3C(=O)CCC[C@H]4C2)c1	-2
O=C(COCc1ccccc1)NC1CCCCN(Cc2ccc(Cl)cc2)C1=O (centres undefined)	1
O=C(/C=C/c1ccccc1)NCCc1c[nH]c2ccccc12	0
O=C(Oc1cccc2ccccc12)c1ccccc1	0
O=C(CC1CC2CCC1C2)NCc1cccs1 (centres undefined)	18*	TTR inh HuH7=-10;TTR up confirm=1

Compound activity from PubChem BioAssay.
